# Assay results from the supplement of paper PMC4466140.
# B1: unnamed (peptide)
# chain: NSMRPPLLIPAATTK
# Target: AgAbp1
# Test: SPOT peptide array binding signal intensity (averaged, normalized) (arbitrary units (background-subtracted, floor 0; scale differs between SH3 domains)); higher = stronger binding of the SH3 domain to the peptide
# In short: (§1)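 E. coli BL21(DE3) was used to express GST-fused SH3 domains from four yeast species, which were then purified on glutathione Sepharose. These were incubated at 10 μg/ml in TBS-based blocking buffer overnight at 4°C on cellulose membranes carrying synthetic 15-mer peptides, in which cysteines were replaced by serines. Binding signal is the replicate average of normalized, background-subtracted spot intensity, in arbitrary units that differ between domains.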
row,Binder,SPOT peptide array binding signal intensity
1,B1,0.5

# Target: AgBbc1
# Test: as above
# In short: as §1
row,Binder,SPOT peptide array binding signal intensity
1,B1,13.5

# Target: AgBem1-D1
# Test: as above
# In short: as §1
row,Binder,SPOT peptide array binding signal intensity
1,B1,450

# Target: AgBzz1-D1
# Test: as above
# In short: as §1
row,Binder,SPOT peptide array binding signal intensity
1,B1,19

# Target: AgBzz1-D2
# Test: as above
# In short: as §1
row,Binder,SPOT peptide array binding signal intensity
1,B1,16.5

# Target: AgCyk3
# Test: as above
# In short: as §1
row,Binder,SPOT peptide array binding signal intensity
1,B1,1

# Target: AgFus1
# Test: as above
# In short: as §1
row,Binder,SPOT peptide array binding signal intensity
1,B1,384

# Target: AgHof1
# Test: as above
# In short: as §1
row,Binder,SPOT peptide array binding signal intensity
1,B1,20.5

# Target: AgHse1
# Test: as above
# In short: as §1
row,Binder,SPOT peptide array binding signal intensity
1,B1,210

# Target: AgLsb1
# Test: as above
# In short: as §1
row,Binder,SPOT peptide array binding signal intensity
1,B1,128

# Target: AgLsb4
# Test: as above
# In short: as §1
row,Binder,SPOT peptide array binding signal intensity
1,B1,12

# Target: AgMyo5
# Test: as above
# In short: as §1
row,Binder,SPOT peptide array binding signal intensity
1,B1,15

# Target: AgNbp2
# Test: as above
# In short: as §1
row,Binder,SPOT peptide array binding signal intensity
1,B1,114

# Target: AgRvs167
# Test: as above
# In short: as §1
row,Binder,SPOT peptide array binding signal intensity
1,B1,2.33

# Target: AgSho1
# Test: as above
# In short: as §1
row,Binder,SPOT peptide array binding signal intensity
1,B1,390

# Target: AgSla1-D1-D2
# Test: as above
# In short: as §1
row,Binder,SPOT peptide array binding signal intensity
1,B1,4

# Target: AgSla1-D3
# Test: as above
# In short: as §1
row,Binder,SPOT peptide array binding signal intensity
1,B1,1.75

# Target: CaAbp1-D1
# Test: as above
# In short: as §1
row,Binder,SPOT peptide array binding signal intensity
1,B1,63.5

# Target: CaAbp1-D2
# Test: as above
# In short: as §1
row,Binder,SPOT peptide array binding signal intensity
1,B1,121

# Target: CaBbc1
# Test: as above
# In short: as §1
row,Binder,SPOT peptide array binding signal intensity
1,B1,47.2

# Target: CaBem1-D1
# Test: as above
# In short: as §1
row,Binder,SPOT peptide array binding signal intensity
1,B1,378

# Target: CaBzz1-D1
# Test: as above
# In short: as §1
row,Binder,SPOT peptide array binding signal intensity
1,B1,190

# Target: CaBzz1-D2
# Test: as above
# In short: as §1
row,Binder,SPOT peptide array binding signal intensity
1,B1,111

# Target: CaCyk3
# Test: as above
# In short: as §1
row,Binder,SPOT peptide array binding signal intensity
1,B1,5.5

# Target: CaFus1
# Test: as above
# In short: as §1
row,Binder,SPOT peptide array binding signal intensity
1,B1,1550

# Target: CaHof1
# Test: as above
# In short: as §1
row,Binder,SPOT peptide array binding signal intensity
1,B1,0.5

# Target: CaHse1
# Test: as above
# In short: as §1
row,Binder,SPOT peptide array binding signal intensity
1,B1,103

# Target: CaLsb1
# Test: as above
# In short: as §1
row,Binder,SPOT peptide array binding signal intensity
1,B1,13.2

# Target: CaLsb4
# Test: as above
# In short: as §1
row,Binder,SPOT peptide array binding signal intensity
1,B1,516

# Target: CaMyo5
# Test: as above
# In short: as §1
row,Binder,SPOT peptide array binding signal intensity
1,B1,133

# Target: CaNbp2
# Test: as above
# In short: as §1
row,Binder,SPOT peptide array binding signal intensity
1,B1,291

# Target: CaRvs167
# Test: as above
# In short: as §1
row,Binder,SPOT peptide array binding signal intensity
1,B1,83.8

# Target: CaRvs167-3
# Test: as above
# In short: as §1
row,Binder,SPOT peptide array binding signal intensity
1,B1,3.75

# Target: CaSho1
# Test: as above
# In short: as §1
row,Binder,SPOT peptide array binding signal intensity
1,B1,1320

# Target: CaSla1-D1-D2
# Test: as above
# In short: as §1
row,Binder,SPOT peptide array binding signal intensity
1,B1,244

# Target: CaSla1-D3
# Test: as above
# In short: as §1
row,Binder,SPOT peptide array binding signal intensity
1,B1,317

# Target: ScAbp1
# Test: as above
# In short: as §1
row,Binder,SPOT peptide array binding signal intensity
1,B1,4

# Target: ScBbc1
# Test: as above
# In short: as §1
row,Binder,SPOT peptide array binding signal intensity
1,B1,1.5

# Target: ScBem1-D1
# Test: as above
# In short: as §1
row,Binder,SPOT peptide array binding signal intensity
1,B1,≤ 0

# Target: ScBzz1-D1
# Test: as above
# In short: as §1
row,Binder,SPOT peptide array binding signal intensity
1,B1,7.5

# Target: ScBzz1-D2
# Test: as above
# In short: as §1
row,Binder,SPOT peptide array binding signal intensity
1,B1,19.5

# Target: ScCyk3
# Test: as above
# In short: as §1
row,Binder,SPOT peptide array binding signal intensity
1,B1,6

# Target: ScFus1
# Test: as above
# In short: as §1
row,Binder,SPOT peptide array binding signal intensity
1,B1,508

# Target: ScHof1
# Test: as above
# In short: as §1
row,Binder,SPOT peptide array binding signal intensity
1,B1,≤ 0

# Target: ScHse1
# Test: as above
# In short: as §1
row,Binder,SPOT peptide array binding signal intensity
1,B1,160

# Target: ScLsb1
# Test: as above
# In short: as §1
row,Binder,SPOT peptide array binding signal intensity
1,B1,232

# Target: ScLsb2
# Test: as above
# In short: as §1
row,Binder,SPOT peptide array binding signal intensity
1,B1,1

# Target: ScLsb3
# Test: as above
# In short: as §1
row,Binder,SPOT peptide array binding signal intensity
1,B1,303

# Target: ScLsb4
# Test: as above
# In short: as §1
row,Binder,SPOT peptide array binding signal intensity
1,B1,208

# Target: ScMyo3
# Test: as above
# In short: as §1
row,Binder,SPOT peptide array binding signal intensity
1,B1,47.5

# Target: ScMyo5
# Test: as above
# In short: as §1
row,Binder,SPOT peptide array binding signal intensity
1,B1,8.5

# Target: ScNbp2
# Test: as above
# In short: as §1
row,Binder,SPOT peptide array binding signal intensity
1,B1,150

# Target: ScPex13
# Test: as above
# In short: as §1
row,Binder,SPOT peptide array binding signal intensity
1,B1,222

# Target: ScRvs167
# Test: as above
# In short: as §1
row,Binder,SPOT peptide array binding signal intensity
1,B1,53.7

# Target: ScSho1
# Test: as above
# In short: as §1
row,Binder,SPOT peptide array binding signal intensity
1,B1,562

# Target: ScSla1-D1-D2
# Test: as above
# In short: as §1
row,Binder,SPOT peptide array binding signal intensity
1,B1,266

# Target: ScSla1-D3
# Test: as above
# In short: as §1
row,Binder,SPOT peptide array binding signal intensity
1,B1,430

# Target: SpAbp1-D1
# Test: as above
# In short: as §1
row,Binder,SPOT peptide array binding signal intensity
1,B1,27

# Target: SpBbc1
# Test: as above
# In short: as §1
row,Binder,SPOT peptide array binding signal intensity
1,B1,2.75

# Target: SpBzz1-D1
# Test: as above
# In short: as §1
row,Binder,SPOT peptide array binding signal intensity
1,B1,273
